The results in this text go back to the supplement of paper PMC9262897, “Low-cost anti-mycobacterial drug discovery using engineered E. coli” (Nature Communications, 2022).

The test system of this assay is E. coli TESEC Mtb Alr. The assay is described as follows: growth (OD600 after 10 h); higher = more growth (less inhibition). Conditions: compound 0.1 mM. The procedure:
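TESEC Mtb Alr E. coli, or the Alr+ wild-type control, in 384-well plates with Prestwick library compounds at 0.1 mM and 1% DMSO, across arabinose induction levels of 1E3 to 1E7 nM. Growth is read as OD600 after 10 h at 37 °C in triplicate biological replicates.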

The mark [1] stands for this setting: arabinose 1000 nM, raw OD600 reference: median of DMSO wells 0.294, cell-free background 0.041.
[2] abbreviates: arabinose 10000 nM, raw OD600 reference: median of DMSO wells 0.264, cell-free background 0.041.
Setting [3] is: arabinose 100000 nM, raw OD600 reference: median of DMSO wells 0.201, cell-free background 0.041.
[4] abbreviates: arabinose 1000000 nM, raw OD600 reference: median of DMSO wells 0.193, cell-free background 0.041.
Setting [5] is: arabinose 10000000 nM, raw OD600 reference: median of DMSO wells 0.146, cell-free background 0.041.

Counter-ions that a name gives are not always drawn. ± gives the standard deviation of the averaged measurements.

Take `CCN(CC)CCNC(=O)c1cc(Cl)c(N)cc1OC` [Metoclopramide monohydrochloride]: the growth is 0.278 ± 0.016 under setting [1]; 0.252 ± 0.017 under setting [2]; 0.195 ± 0.015 under setting [3]; 0.179 ± 0.0077 under setting [4]; 0.144 ± 0.0028 under setting [5].
Turning to `COc1ccccc1OCC(O)COC(N)=O` (stereo not given) [Methocarbamol], the growth worked out at 0.282 ± 0.0088 under setting [1]; 0.275 ± 0.012 under setting [2]; 0.218 ± 0.018 under setting [3]; 0.187 ± 0.0043 under setting [4]; 0.141 ± 0.006 under setting [5].
For `Cc1c(C)c2c(c(C)c1O)CCC(C)(COc1ccc(CC3SC(=O)NC3=O)cc1)O2` (stereo not given) [Troglitazone] the same measures were 0.108 ± 0.06, 0.0436 ± 0.0028, 0.16 ± 0.011, 0.0474 ± 0.003 and 0.104 ± 0.016.
For `O=C1C(=O)c2ccccc2C(O)=C1C1CCC(c2ccc(Cl)cc2)CC1` (stereo not given) [Atovaquone], in that order: 0.2 ± 0.0057, 0.182 ± 0.015, 0.151 ± 0.015, 0.105 ± 0.0069 and 0.133 ± 0.0044.
`CN1CCN(c2c(F)cc3c(=O)c(C(=O)O)cn(CCF)c3c2F)CC1` [Fleroxacin]: the growth was 0.04717 ± 0.00045 under setting [1]; 0.0416 ± 0.0006 under setting [2]; 0.0505 ± 0.0014 under setting [3]; 0.0445 ± 0.00081 under setting [4]; 0.0554 ± 0.00072 under setting [5].
For `C[C@@H]1CN(c2c(F)c(N)c3c(=O)c(C(=O)O)cn(C4CC4)c3c2F)C[C@H](C)N1` [Sparfloxacin] the same measures were 0.0409 ± 0.0011, 0.0398 ± 0.0002, 0.0433 ± 0.0046, 0.04 ± 0.00078 and 0.04067 ± 0.00038.
For `Clc1ccc(C(Cn2ccnc2)OCc2csc3c(Cl)cccc23)c(Cl)c1` (stereo not given) [Sertaconazole nitrate], in that order: 0.0558 ± 0.0094, 0.07 ± 0.0042, 0.057 ± 0.0028, 0.06457 ± 0.00042 and 0.0588 ± 0.0084.
For `Cc1c(OCC(F)(F)F)ccnc1C[S+]([O-])c1nc2ccccc2[nH]1` (stereo not given) [Lansoprazole] the same measures were 0.164 ± 0.0045, 0.242 ± 0.01, 0.132 ± 0.0025, 0.094 ± 0.0041 and 0.14 ± 0.0041.
